# Screening data deposited in PubChem BioAssay by National Center for Advancing Translational Sciences (NCATS).
# GCN5L2 inh – blocks human GCN5L2 histone acetyltransferase; Q92830; GCN5L2 HAT assay, ThioGlo1 CoA-SH fluorescence; Potency, µM (top dose mostly 58.9 µM), inactives show at the highest dose activity change, negative = inhibition, hits mostly inhibitors; 390,000 compounds, 0.21% hits
#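 Preincubate 20nM GCN5L2 with compound 15 min, RT → add 50uM ThioGlo1 + 75uM H3(1-25) + 70uM acetyl-CoA → read fluorescence 0 and 20 min. Primary qHTS; fluorescent artifacts likely.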
# VDR inhibitor – inhibitors of human vitamin D receptor | VDR-SRC2-3 peptide fluorescence polarization, 2 h | Potency, µM, without a hit: max response, negative = inhibition, actives largely listed as inhibitors | 400,000 compounds, 0.93% hits
#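 The screen uses fluorescence polarization to detect compounds that interfere with recruitment of the SRC2-3 coactivator peptide to VDR; plates are read after 2 h at room temperature.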
# PLK1 PBD inh – PLK1 (human) polo-box domain binding inhibition; P53350; Plk1 PBD binding of FITC phosphopeptide, fluorescence polarization; Potency, µM, inactives show max response, negative = inhibition, actives largely listed as inhibitors; 360,000 compounds, 2.8% hits; AID 720504; also: series mostly up to about 57 µM; nearly all actives have a fitted effect of over 65% in size
# DT40 TDP1 CPT – DT40-hTDP1 cell growth loss with CPT | chicken DT40 Tdp1-/-;hTDP1 cells + 20 nM CPT, ATP luminescence, 48 h | Potency, µM (doses to about 46.2 µM), for the others: at the top dose activity change, negative = growth inhibition, hits mostly inhibitors | 420,000 compounds, 12% hits | AID 686979; also: nearly all actives have a fitted effect of over 55% in size
#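 Chicken DT40 Tdp1-/- cells complemented with human TDP1, 400 cells/well, exposed to compounds plus 20 nM camptothecin for at least 48 h at 37 C; viability read as ATP content by CellTiter-Glo luminescence.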
# DT40 TDP1 no CPT – qHTS for Inhibitors of human tyrosyl-DNA phosphodiesterase 1 (TDP1): qHTS in cells in absence of CPT; 420,000 compounds, 15% hits; DT40 Tdp1-/- hTDP1 cells, no CPT, ATP luminescence, 48 h; Potency, µM (highest dose often 46.2 µM), for the others: top-dose activity change, negative = growth inhibition, hits mostly inhibitors; also: nearly all actives have a fitted effect of over 55% in size
#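 Camptothecin absent (DMSO only). Human TDP1-complemented DT40 knockout cells, 400 cells/well, 37 °C for minimum 48 hr; ATP measured via CellTiter-Glo, 30 min dark incubation, luminescence.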
# TDP1 block – TDP1 (human) enzyme inhibition | Potency, µM (highest dose often 130 µM), inactives show at the top dose activity change, negative = inhibition, actives largely listed as inhibitors | recombinant TDP1, AlphaScreen DNA substrate cleavage | 350,000 compounds, 0.28% hits; also: nearly all actives have a fitted effect of over 40% in size
#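 Recombinant E. coli-expressed Tdp1 (1 nM) preincubated with compound 15 min at RT, then 5'-biotin/3'-phosphotyrosine-FITC DNA substrate (15 nM) added for 5 min. AlphaScreen beads (10 ug/ml) added, 10 min RT; tyrosine-FITC cleavage read as signal loss.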
# Starred values were filed as active, the others as inactive; ? = inconclusive; . = not tested or not shown; [ ] = another dose, or the depositor's remark. Rows were chosen to be rich in hits. Some 18% of all compounds tested hit in one or more screens of this group. Calls follow the shape of the dose curve; as a rule, active = well fitted curve in the direction sought with a large enough effect; inconclusive = small, poorly fitted or top-dose-only effect, or another doubt; inactive = no such curve, though single readings can be large; an effect the other way counts as inactive or inconclusive. % is scaled to controls: 0 for no effect and ±100 for the full control effect; potency is read from the fitted curve at half-maximal effect.
SMILES,GCN5L2 inh,VDR inhibitor,PLK1 PBD inh,DT40 TDP1 CPT,DT40 TDP1 no CPT,TDP1 block
Cc1cc(C2=NNC(=NC3CCCCC3)SC2)c(C)n1-c1c(C)n(C)n(-c2ccccc2)c1=O,-9%,-12%,-18%,-5%,?,0%
Cn1c(-n2c(-c3ccco3)nc3ccccc3c2=O)nc2ccccc21,-10%,22%,-1%,3.7µM*,5.8µM*,4%
CCc1ccc(CNC(=O)Cn2nc(C)c3c(C)n(-c4ccc(C)cc4)nc3c2=O)cc1,-1%,-3%,.,?,?,0%
CCOc1cc(N2CCOCC2)c(OCC)cc1NC(=O)c1cnccn1,0%,-13%,-1%,21µM*,23µM*,4%
O=C(OCc1cn([C@H]2C[C@H](c3ccccc3)N(Cc3cccs3)C[C@@H]2O)nn1)c1ccccc1,.,.,-2%,?,21µM*,.
C=CCn1nc(C(=O)Nc2ccc(OC)cc2)cc1-c1sc(NC(=O)c2ccccc2)nc1C,.,.,0%,18µM*,?,.
Cc1ccc(OCC(=O)Nc2ccc(N3CCN(C(=O)c4ccco4)CC3)cc2)cc1,0%,14%,-8%,?,23µM*,3%
COc1cc(NC(=O)C(OC(=O)CNC(=O)c2ccccc2)c2ccccc2)cc(OC)c1 (configuration not stated),.,.,.,.,.,0%
CCOC(=O)[C@]12CCC=C1N(CCC1=CCCCC1)C(=O)[C@H](CC(=O)NCc1ccccc1)C2,.,.,-24%,?,?,.
COc1ccc(OC)c(NC(=O)c2cc3c(n(-c4ccc(Cl)cc4)c2=O)CC(C)(C)CC3=O)c1,-11%,-1%,.,?,-6%,.
O=C(c1cc2sccc2n1Cc1ccc(F)cc1)N1CCCc2ccccc21,-5%,23%,-10%,?,23µM*,2%[56.1 µM]
CCN(CC)S(=O)(=O)c1ccc(N/N=C(\C)c2ccc3c(c2)OCO3)c([N+](=O)[O-])c1,2%,-29%,-9%,?,15µM*,5%
CC(=O)N(c1ccc2oc(=O)sc2c1)S(=O)(=O)c1ccccc1,-12%,-27%,30µM*,?,10µM*,10%
c1ccc(-n2c3ccccc3c3ccccc32)cc1,-6%,7%,-3%,?,?,-3%
CCOC(=O)c1ccc(CN(Cc2ccc(F)cc2)S(=O)(=O)c2ccc(F)c(C(=O)Nc3ccccc3C(F)(F)F)c2)cc1,-14%,5%,.,-25%,-19%,3%
O=[N+]([O-])c1ccc(-c2ccc(/C=N/Nc3nc(NCc4ccccc4)nc(N4CCOCC4)n3)o2)cc1,-5%,-4%,-2%,9.2µM*,16µM*,8%
O=C(N/N=C/c1ccccc1)c1n[nH]c2c1CCCC2,0%,8%,-7%,?,?,5%
O=C(OCC(=O)N1CCCC1=O)c1ccc(O)cc1O,-4%,6%,-6%,3%,-20%,.
CCCn1c(-c2nonc2N)nc2ccccc21,0%,-7%,-7%,?,?,2%
Cn1c(N)c(C(=O)Nc2c(Cl)cccc2Cl)sc1=S,-4%,11%,-28%,-4%,?,4%
COc1ccc(/C(C)=N/N=C2/NC(=O)CC(C(=O)O)S2)cc1 (configuration not stated),-23%,?,12µM*,?,?,0%
O=C(COC(=O)/C=C/c1ccco1)Nc1ncc(Cl)cc1Cl,-13%,-12%,-14%,-10%,-19%,20µM*
Cc1c(N=C2N=C(NC(=O)c3ccc(F)cc3)c3ccccc32)c(=O)n(-c2ccccc2)n1C,-1%,11%,-25%,16µM*,23µM*,8%
CCNC(=S)N1CCN(c2nc(-c3cccc(OC)c3)cs2)CC1,-1%,-11%,-22%,10µM*,15µM*,.
O=c1c2ccccc2nc(-c2ccco2)n1CCCn1ccnc1,0%,2%,-2%,-25%,-7%,4%
SMILES,GCN5L2 inh,VDR inhibitor,PLK1 PBD inh,DT40 TDP1 CPT,DT40 TDP1 no CPT,TDP1 block
O=C(CCCn1c(=O)c2ccccc2n(Cc2ccc(F)cc2Cl)c1=O)NCCc1ccc(Cl)cc1,-6%,2%,.,?,18µM*,-2%
CCOC(=O)c1c(NC(=O)c2ccccc2C(=O)O)sc2c1CCCC2,-2%,-3%,-18%,0%,-1%,.
C/C(=N/NC(=O)c1ccccc1O)c1ccc(N2C(=O)C3CCCCC3C2=O)cc1 (configuration not stated),-19%,10%,-6%,-19%,-5%,6%
CC(C)CC1(C(=O)NCc2cc(F)cc(C(F)(F)F)c2)C=CCN1C(=O)c1ccccc1 (configuration not stated),-2%,-2%,-15%,?,29µM*,-3%
CCc1cccc(NC(=O)C(c2ccccc2)N2Cc3ccccc3C2=O)c1 (configuration not stated),-11%,8%,.,?,-23%,5%
CC1CN(C(=S)Nc2ccccc2)C(C)CN1C=O (configuration not stated),.,6%,1%,-17%,-17%,.
Cc1ccc(-n2c(=O)c3c4c(sc3n(CC(=O)c3ccc(Cl)cc3)c2=O)CCC4)cc1C,0%,3%,.,-6%,-13%,-3%
O=c1ccc(-c2ccc([N+](=O)[O-])cc2)nn1-c1ccccc1,-4%,-4%,-11%,-3%,-8%,3%
CCOCCCNC(=O)c1c[nH]c2ccc(OCC)cc2c1=O,0%,?,30µM*,?,?,-1%
CC(NS(=O)(=O)c1ccccc1)C(c1cccs1)N1CCOCC1 (configuration not stated),-2%,4%,-5%,-3%,4%,-4%
CSc1cccc(NC(=O)c2ccc3c(c2)c(C)c(C)n3Cc2ccc(F)cc2)c1,-13%,-1%,.,?,?,3%
COc1ccc(Cn2c(-c3ccco3)nc3oc4cc(OC)ccc4c(=O)c3c2=O)cc1,-2%,-7%,-12%,?,16µM*,0%
C#Cc1cccc(Nc2nc(NCc3ccccc3)nc3ccsc23)c1,.,.,3%,9.2µM*,10µM*,.
